Measured values published in PubChem BioAssay (Tox21).
Records with an inconclusive call do not appear. Values without a mark were called inactive. Calls of active or inactive are those of the source. The call rests on the fitted dose curve.

Test: qHTS assay for small molecule disruptors of the mitochondrial membrane potential - cell viability (AID 720634);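 further: human HepG2 liver cancer cells; nearly all actives have a fitted effect of over 20% in size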
Conditions: HepG2 viability, ATP luminescence (CellTiter-Glo), 1 h; series mostly up to 83.2 µM; activity change, negative = cytotoxicity: at the top concentration
Source text: U.S. Tox21 Program National Center for Advancing Translational Sciences [NCATS] NIH Chemical Genomics Center [NCGC] U.S. Environmental Protection Agency [EPA] National Institutes of Environmental Health Sciences [NIEHS] National Toxicology Program [NTP] U.S. Food and Drug Administration [FDA] Tox21 Assay Overview: Mitochondrial membrane potential (MMP), one of the parameters for mitochondrial function, is generated by mitochondrial electron transport chain that creates an electrochemical gradient by a series of redox reactions. This gradient drives the synthesis of ATP, a crucial molecule for various cellular processes. Measuring MMP in living cells is commonly used to assess the effect of chemicals on mitochondrial function; decreases in MMP can be detected using lipophilic cationic fluorescent dyes. […] The dye accumulates in the mitochondria of healthy cells as aggregates, with red fluorescence. The mitochondrial potential decreases and the dye could not accumulate in the mitochondria and remains in the cytoplasm in monomers, with green fluorescence. In addition to the mitochondrial potential assay, these cells were also used to test the cytotoxicity by determining the cell viability in the culture based on the quantitation of ATP present. The cytotoxicity was measured in the same assay well of MMP assay.
Tox21 Assay Protocol Summary: 2,000 HepG2 cells in 5 uL/well were dispensed into black, clear-bottom 1536-well plates using a Multidrop Combi (Thermo Scientific) dispenser. The assay plates were incubated for an overnight at 37 C to allow cells to attach to the wells, followed by the transfer of 23 nL compound or DMSO vehicle by a pin tool (Kalypsys). The plates were incubated for 1 hr at 37 C and 5% CO2, followed by the addition of 5 uL of 2X m-MPI dye into each well using Flying Reagent Dispenser (Aurora Discovery) and then CellTiter-Glo reagent was added at 4 uL/well and incubated 30 min at room temperature. Then luminescence intensity was quantified on a ViewLux CCD-based plate reader.
On the % scale 0 is the no-effect control and ±100 the full control effect.

Compound | activity change, negative = cytotoxicity | outcome
CN(C)CCCN(C)CCCN(C)C | -4.24% | 
CCOc1ccccc1OCC | 13.2% | 
NS(=O)(=O)Cc1noc2ccccc12 | -12.6% | 
NCCCC(N)(C(=O)O)C(F)F (stereo not given) | 4.13% | 
C[N+]1(C)CCCC(OC(=O)C(O)(c2ccccc2)c2ccccc2)C1 (stereo not given) | -3.36% [at 39.1 µM] | 
CC1=NN(c2cccc(S(=O)(=O)O)c2)C(=O)C1 | 14.8% | 
C[N+]12CCC(CC1)C(OC(=O)C(O)(c1ccccc1)c1ccccc1)C2 (stereo not given) | -10.2% [at 39.1 µM] | 
N[C@H](C(=O)O)[C@@H](O)c1ccc(O)c(O)c1 | 26.3% | 
CC1=NS(=O)(=O)c2cc(Cl)ccc2N1 | 23.1% | 
CO[C@@]1(NC(=O)CSC[C@@H](N)C(=O)O)C(=O)N2C(C(=O)O)=C(CSc3nnnn3C)CS[C@@H]21 | -2.22% | 
CC(C)(CCC(=O)O)C(=O)O | 5.8% [at 95.3 µM] | 
CCCC(C)C(=O)OCC (stereo not given) | 2.1% | 
O=S(=O)(O)c1cccc(S(=O)(=O)O)c1 | 9.2% | 
CC1=CC(=O)[C@H]2C[C@@H]1C2(C)C | 7.56% | 
CC1(C)[C@@H]2CC[C@@]1(C)[C@H](O)C2 | 8.26% | 
NCCCC[C@H](N[C@@H](CCc1ccccc1)C(=O)O)C(=O)N1CCC[C@H]1C(=O)O | -9.99% [at 39.1 µM] | 
CC(C)C(=O)OC(=O)C(C)C | 4.7% | 
C=CCOCC(O)CO (stereo not given) | 7.53% | 
COc1cc(C(=O)OC(COCCC(C)C)CN2CCOCC2)cc(OC)c1OC (stereo not given) | 2.44% | 
C=COCC1CCC(COC=C)CC1 (stereo not given) | 6.34% | 

Compound | activity change, negative = cytotoxicity | outcome
CCCCCCCCCCCCSC | -5.98% | 
CCOC(=O)COC(=O)c1ccccc1C(=O)OCC | -6.2% | 
O=C1NC(=O)C2CC=CCC12 (stereo not given) | 2.19% | 
CCCCCCCCCCCCCCC(=O)O | -3.76% | 
CCCCN1C=CN(C)C1 | 4.48% [at 39.1 µM] | 
Cc1nc2ccc(CN(C)c3ccc(C(=O)N[C@@H](CCC(=O)O)C(=O)O)s3)cc2c(=O)[nH]1 |  | inactive
C1CCC2(CCCCO2)OC1 | -7.17% | 
[Ca+2] | -9.32% | 
CCN1CCOCC1 | 3.56% | 
FB(F)F | 8.84% [at 95.3 µM] | 
CCOC(=O)c1ccccc1 | 5.3% | 
CCCC[N+](C)(CCCC)CCCC | -4.19% | 
COc1ccnc(CS(=O)c2nc3cc(OC(F)F)ccc3[nH]2)c1OC (stereo not given) |  | inactive
O=CN(CCO)CCO | 8.3% | 
COc1cccc(OC)c1C(=O)N[C@@H]1C(=O)N2[C@@H]1SC(C)(C)[C@@H]2C(=O)O | 1.01% | 
CC/C=C\CCOC(C)OCC (stereo not given) | 4% | 
CCCCCCC1CCC(=O)O1 (stereo not given) | 9.15% [at 95.3 µM] | 
CCCCOCCOC(=O)COc1cc(Cl)c(Cl)cc1Cl | 14.5% | 
CCOCC(C)O (stereo not given) | -8.41% | 
CC(C)(N)C#N | 9.19% [at 95.3 µM] | 
